Most compounds without a hit are left out; they make up all but 5.5% or so of the library.
RORg inh = qHTS for inhibitors of ROR gamma transcriptional activity | Nuclear receptor ROR-gamma (Mus musculus), P51450 | Drosophila S2 Gal4-RORgamma UAS-luciferase reporter, 20 h | Potency, µM (highest dose often 53.6 µM), inactives show at the top dose activity change, negative = inhibition, usual class: inhibitors | hit rate 5.4% among 310,000; further: potency means the concentration at half of the fitted maximal effect; on the % scale 0 is the no-effect control and ±100 the full control effect; nearly all actives have a fitted effect of over 60% in size
Target sequence (P51450 whole entry, looked up, the tested form may be a part): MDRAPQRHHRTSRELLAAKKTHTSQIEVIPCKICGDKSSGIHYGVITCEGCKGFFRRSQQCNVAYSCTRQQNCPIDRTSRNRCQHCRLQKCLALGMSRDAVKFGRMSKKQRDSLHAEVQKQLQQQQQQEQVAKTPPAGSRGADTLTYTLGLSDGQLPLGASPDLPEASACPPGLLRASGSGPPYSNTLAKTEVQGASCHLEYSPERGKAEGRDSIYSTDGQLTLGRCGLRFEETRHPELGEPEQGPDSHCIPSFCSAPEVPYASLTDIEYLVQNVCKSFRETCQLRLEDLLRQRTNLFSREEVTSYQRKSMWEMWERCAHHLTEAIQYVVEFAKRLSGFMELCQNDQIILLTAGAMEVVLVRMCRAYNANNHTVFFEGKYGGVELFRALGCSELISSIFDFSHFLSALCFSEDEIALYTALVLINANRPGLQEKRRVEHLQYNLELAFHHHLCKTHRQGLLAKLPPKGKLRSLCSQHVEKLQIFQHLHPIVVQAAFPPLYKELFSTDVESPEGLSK
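Read-out: Photinus luciferase luminescence; inhibitors lower reporter signal. Insect Schneider cells with Gal4-ROR gamma fusion under metallothionein promoter, UAS reporter; 700 uM final copper sulfate induction, 20 hr, ambient temperature.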
MBNL1-CUG inh = qHTS Assay for Inhibitors of MBNL1-poly(CUG) RNA binding. hit rate 0.036% among 280,000. Potency, µM (titrated, usually from 57.5 µM), without a hit: at the highest dose activity change, negative = inhibition, actives largely listed as inhibitors. Muscleblind-like protein 1 (Homo sapiens), Q9NR56. AID 2675, 2010. TR-FRET MBNL1-His/biotin-(CUG)12 binding, 665/545 ratio; active means well fitted inhibition curve with a large enough effect in the signal ratio, with a control signal flat, not every such curve was filed as active; inconclusive means small, poorly fitted or top-dose-only effect, or effect the other way, or a change in a side signal; inactive means no such curve, though single readings can be large or run the other way; the % refers to the signal ratio; further: potency means the concentration at half of the fitted maximal effect; on the % scale 0 is the no-effect control and ±100 the full control effect
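Compound titration spanned 92 nM–58 uM against the MBNL1-His/biotin-(CUG)12 complex. After 60 min at room temperature with 5 nM streptavidin-XL665 and 0.055 ng/ul terbium anti-His, ratiometric 665/545 nm emission (Ex 340 nm) normalized to controls.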
CBFb-RUNX1 inh = qHTS Assay for Compounds Blocking the Interaction Between CBF-beta and RUNX1 for the Treatment of Acute Myeloid Leukemia; Runt-related transcription factor 1 (Homo sapiens) + Core-binding factor subunit beta …; 230,000 tested, under 10 active; Potency, µM (doses to about 59.8 µM), for inactives: at the highest dose activity, negative = inhibition, hits mostly inhibitors; AlphaScreen CBFb-His/RUNX1-biotin binding, biochemical; further: % of control where 0% means no effect
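Interaction loss through any mechanism counts as activity. Pre-formed complex of His-CBF-beta and biotin-RUNX1 (30 nM apiece) is incubated with compound 15 min, then with 50 ng nickel and 50 ng streptavidin beads for 90 min before AlphaScreen detection.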
Six1-Eya2 blk = qHTS Assay for Inhibitors of the Six1/Eya2 Interaction; activity change, % (concentration not given with the values); AlphaScreen GST-Six1/His-Eya2 binding, biochemical; hits give low values; AID 651725, 2012; Homeobox protein SIX1 (Homo sapiens) + Protein phosphatase EYA2 (Homo sapiens), …; hit rate 0.56% among 360,000; in the data active means activity change below about -65%; inconclusive means mostly about -30% to -63%; further: on the % scale 0 is the no-effect control and ±100 the full control effect
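Homogeneous AlphaScreen proximity assay pairing GST-Six1 with His-tagged Eya2 (added as 5X mix: 250 nM and 500 nM) in 50 mM Tris pH 8.0, 300 mM NaCl, 1 mM TCEP. Glutathione donor and nickel acceptor beads; 1 h, 37 °C, dark.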
CtBP-E1A inh = qHTS Assay for Inhibitors of the CtBP/E1A Interaction; CtBP / adenovirus E1A interaction (AlphaScreen); AlphaScreen GST-E1A/His-CtBP binding, 1536-well; hits give low values; activity change, % (concentration not given with the values); hit rate 0.49% among 340,000; AID 651724, 2012; in the data active means activity change below about -65%; inconclusive means mostly about -30% to -63%; further: on the % scale 0 is the no-effect control and ±100 the full control effect
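GST-E1A and His-tagged CtBP (125 nM each as 5X stock) were preincubated with pin-transferred compound for 2 h at 37 °C in the dark, then glutathione donor and nickel acceptor beads were added for 1 h before AlphaScreen reading.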
Gal4-VP16 FLuc = VP16 counterscreen qHTS for inhibitors of ROR gamma transcriptional activity; Drosophila S2 Gal4-VP16 UAS-luciferase, luminescence, 20 h; AID 2546, 2010; Potency, µM (series often up to 53.6 µM), inactives show at the top dose activity, negative = inhibition, hits mostly inhibitors; hit rate 3.5% among 310,000;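 further: Gal4-VP16 expression switched on by copper sulfate through the metallothionein promoter; potency means the concentration at half of the fitted maximal effect; on the % scale 0 is the no-effect control and ±100 the full control effect; nearly all actives have a fitted effect of over 50% in size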
The depositor's hits bear a star; ? = inconclusive; nt = no result given; [ ] = dose if it differs, or a comment. Unless noted, the call rests on the fitted dose curve; in most records, active means well fitted curve in the direction sought with a large enough effect; inconclusive means small, poorly fitted or top-dose-only effect, or another doubt; inactive means no such curve, though single readings can be large; an effect the other way counts as inactive or inconclusive.

SMILES	RORg inh	MBNL1-CUG inh	CBFb-RUNX1 inh	Six1-Eya2 blk	CtBP-E1A inh	Gal4-VP16 FLuc
COc1ccc2cc(-c3[nH]ncc3CN3C[C@@H]4CCC[C@H]3C4)ccc2c1	-28.4%	12.4%	3.2%	-8.7	-4.7	-1.1%
COc1ccc(S(=O)(=O)NC(=O)C2(C)CCN2C(=O)C2(c3ccccc3)CCCC2)cc1 (configuration not stated)	nt	nt	nt	0.7	0.9	nt
Cc1cc(=O)n2nc(N3CCC(C(=O)NCc4ccc(Cl)cc4)CC3)sc2n1	25.1%	-1.0%	nt	-65.3*	nt	-2.7%
CC(C)(C)c1cc(Cc2ccccc2)[nH]n1	17.8µM*	0.7%	6.1%	0.8	4.6	-1.4%
O=C(O)c1cccc(NC(=O)c2ccc(N3C(=O)c4ccc(C(=O)Nc5cccc(C(=O)O)c5)cc4C3=O)cc2)c1	-27.0%	15.7%	nt	-19.7	-2.1	0.7%
COc1cc(C(CC(=O)Nc2ncccc2C)N2Cc3ccccc3C2=O)cc(OC)c1OC (configuration not stated)	-6.1%	1.0%	nt	0.6	nt	-30.8%
CCOC(=O)/C=C/CCCC=O	12.6%	nt	-7.5%	nt	nt	4.8%
CN1C2CCC1CC(NC(=O)c1cc(Cl)cc3[nH]cnc13)C2 (configuration not stated)	-6.2%[1.91 µM]	-10.7%	nt	-9.1	12.5	3.3%
COc1cccc(C2CC(c3cccc(NS(C)(=O)=O)c3)=NN2C(=O)c2ccccc2)c1OC (configuration not stated)	2µM*	16.7%	-18.2%	-10.3	-2.8	-13.4%
CC(OC(=O)C1CCCC1)C(=O)Nc1ccc(C(N)=O)cc1 (configuration not stated)	nt	nt	nt	0.8	0.0	nt
C[C@H](CO)N1C[C@H](C)[C@@H](CN(C)C(=O)c2ccccc2)OCc2cn(nn2)CCCC1=O	nt	nt	nt	1.0	2.1	nt
Cc1ccc(C(=O)NC(=S)Nc2ccccc2C(F)(F)F)cc1	4.47µM*	-0.8%	-1.8%	2.0	0.4	?
Cc1ccc(Cn2c(O)c(N=NC(=S)Nc3ccccc3F)c3cc(S(=O)(=O)N4CCOCC4)ccc32)cc1	2µM*	6.8%	-23.7%	-17.4	-3.5	?
Cc1cccc(NC(=S)N2CCN(c3ccccc3F)CC2)c1C	8.91µM*	7.7%	nt	-3.3	-3.4	10µM*
CCOc1cc(/C=C\[N+](=O)[O-])ccc1OCC(=O)Nc1ccccc1C	1.12µM*	6.1%	-1.2%	-0.8	nt	1.78µM*
CCC1=C2CC[C@H]3C(=O)N(c4ccccc4)C(=O)[C@H]3[C@H]2[C@@]2(Cc3ccccc3)C(=NCCOC)OC(=O)N2C1=O	11.8%	nt	-3.7%	nt	nt	-3.0%
CCN(Cc1cccs1)C(=O)CN1C(=O)NC(c2ccccc2)(c2ccccc2)C1=O	nt	nt	nt	-3.6	nt	nt
N#CCC(=O)Nc1ncc(Cc2ccccc2Cl)s1	12.6µM*	-5.4%	-8.3%	-5.1	-4.2	?
COc1cccc(/C=N/Nc2ccc(S(=O)(=O)O)cc2)c1O	-24.4%	7.2%	-8.6%	0.4	-1.9	-13.9%
Cn1ccnc1C(O)(c1ccccc1)c1ccccc1	6.6%	nt	8.0%	6.0	-8.5	-6.4%
O=C(N/N=C\c1cc(Cl)ccc1O)c1ccc(S(=O)(=O)N2CCCCC2)cc1	5.01µM*	?	-0.2%	-5.0	-21.0	3.55µM*
O=C(Nc1ccccc1C(=O)O)c1ccc(NC(=O)C2CCCCC2)cc1	-11.1%	8.2%	nt	-83.4*	-77.3*	3.4%
CC(=O)c1ccc(OCC(=O)c2cc(C)n(-c3ccc4c(c3)OCO4)c2C)cc1	?	8.2%	-18.9%	-12.9	-16.5	10µM*
Brc1ccc(-c2ccc(/C=N/Nc3nc(N4CCOCC4)nc(N4CCOCC4)n3)o2)cc1	-0.6%	nt	-9.8%	4.0	5.1	1.9%
CCCCc1nc2c(c3c1C[C@H](C)OC3)CN(C(=O)N[C@@H](C)c1ccccc1)CC2	nt	nt	-9.8%[13.1 µM]	nt	nt	nt
SMILES	RORg inh	MBNL1-CUG inh	CBFb-RUNX1 inh	Six1-Eya2 blk	CtBP-E1A inh	Gal4-VP16 FLuc
CCC(CC)CN1CCC(CN2C(=O)C(=O)NC[C@@H]2CC(C)C)CC1	nt	nt	nt	12.4	-4.8	nt
Cc1cc(C)nc(SCc2ccc(C(=O)N/N=C/c3cccc(O)c3O)cc2)n1	1.41µM*	?	2.6%	-94.8*	-96.5*	1.58µM*
COc1cc(/C=C2/C(=N)N3C=CSC3=NC2=O)ccc1OCCOc1ccc(NC(C)=O)cc1	-5.1%	nt	-0.5%	-5.3	-9.2	-9.7%
CCCCc1n[nH]c(=S)n1Cc1ccccc1	3.98µM*	-2.9%	3.4%	3.6	nt	15.8µM*
COc1cc(OC)cc(-c2nnc3n2N=C(c2ccc(OC)cc2OC)CS3)c1	?	nt	-29.3%	nt	nt	-3.5%
NC(=S)Nc1ncc(C(F)(F)F)cc1Cl	7.08µM*	-6.4%	0.0%	7.2	-11.1	?
O=C(COc1ccc(Cl)cc1Cl)Nc1ccccn1	-3.2%	-7.0%	4.1%	7.7	5.4	2.82µM*
Cc1ccc(-c2nn(C(C)(C)C)c3ncnc(NS(=O)(=O)c4ccc([N+](=O)[O-])cc4)c23)cc1	12.6µM*	?	-13.9%	-26.1	-23.0	-22.2%
Cc1ccc(-c2n[nH]c(Cc3ccccc3)n2)cc1	20.7%	-3.0%	nt	7.1	nt	-4.3%
O=C(O)CC/C=C\CC[C@@H]1[C@@H](N2CCCCC2)[C@@H](O)C[C@@H]1OCc1ccc(-c2ccccc2)cc1	11.3%	nt	nt	nt	nt	-1.8%
C/C(=N\Nc1cccc2cccnc12)c1ccccc1O	?	-3.2%	?	-10.5	-0.1	-11.4%
O=C(N/N=C/c1ccc(-c2cccc([N+](=O)[O-])c2)o1)c1cccs1	10µM*	7.8%	-12.9%	-18.0	nt	?
Cc1cccc(NC(=S)NCC(c2ccccc2)N(C)C)c1 (configuration not stated)	3.16µM*	3.4%	-7.6%	-7.0	1.7	10µM*
O=C(NNC(=O)c1ccc2ccccc2c1)c1cccc(F)c1	nt	nt	nt	2.2	7.7	nt
CC[C@@H](C)[C@H](NS(=O)(=O)c1cccc2ccccc12)C(=O)N[C@H](C=O)Cc1c[nH]c2ccccc12	nt	nt	-25.8%	nt	nt	nt
O=C1CCc2cc(S(=O)(=O)N3CCC(C(=O)NCc4ccccn4)CC3)ccc2N1	12.6µM*	10.7%	-4.2%	nt	nt	?
Cn1cc(C(=O)Nc2ccccn2)c(=O)c2ccccc21	27.0%	-2.7%	nt	0.5	5.0	3.7%
O=c1[nH]c(N/N=C\c2ccc3c(c2)OCO3)nc2ccccc12	?	?	-2.9%	?	-68.4*	?
CN(C)C(=O)/C(C#N)=C\c1cc(Br)c(Sc2ccc(Cl)cc2)o1	?	3.5%	3.2%	2.5	-0.1	10µM*
CC1CC(NNC(=O)c2ccccc2)=Nc2ccccc2N1C (configuration not stated)	1.78µM*	10.1%[11.5 µM]	-3.3%	2.3	2.5	5.01µM*

Screening data (PubChem)
